According to PubChem BioAssay (NCI):
The panel holds about 83,000 compounds, 20% with a hit somewhere; the sample as a whole holds those more often.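 Single-concentration screen, 48 h exposure, 96-well plates. Endpoint: percent growth. Below 10 = active.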 The source made the active and inactive calls.

Assays:
Experiment in all cases: NCI-60 one-dose screen, 48 h (100 = growth as untreated, 0 = no growth, -100 = all killed)
Settings in all cases: 10 µM unless noted
NCI-H23 lung = system: NCI-H23 lung
NCI-H226 lung = system: NCI-H226 lung
NCI-H322M lung = system: NCI-H322M lung
HOP-62 NSCLC = system: HOP-62 NSCLC
NCI-H460 lung = system: NCI-H460 lung
HOP-92 NSCLC = system: HOP-92 NSCLC
NCI-H522 lung = system: NCI-H522 lung
A549/ATCC NSCLC = system: A549/ATCC NSCLC
786-0 renal = system: 786-0 renal
COLO 205 colon = system: COLO 205 colon
DU-145 prostate = system: DU-145 prostate
K-562 leukemia = system: K-562 leukemia
MALME-3M melanoma = system: MALME-3M melanoma
MDA-MB-231 breast = system: MDA-MB-231 breast
SF-268 CNS = system: SF-268 CNS
SF-295 CNS = system: SF-295 CNS
SF-539 CNS = system: SF-539 CNS
UACC-257 melanoma = system: UACC-257 melanoma
M14 melanoma = system: M14 melanoma
RXF 393 renal = system: RXF 393 renal

Measured: growth

C/C(=C(/c1ccccc1)c1ccc(OCC(O)CNCCN2CCOCC2)cc1)c1ccccc1 (stereo not given)
inactive: NCI-H23 lung 83.2% | NCI-H226 lung 96.1% | NCI-H322M lung 72.7% | HOP-62 NSCLC 54.9% | NCI-H460 lung 17.6% | HOP-92 NSCLC 59.1% | NCI-H522 lung 44.6% | A549/ATCC NSCLC 70.8% | 786-0 renal 97.6% | DU-145 prostate 67.8% | MDA-MB-231 breast 29.4% | SF-268 CNS 78.5% | SF-295 CNS 71.2% | SF-539 CNS 72.8% | M14 melanoma 92.6%
active: COLO 205 colon -64.5% | K-562 leukemia 2.44% | MALME-3M melanoma -71.2% | UACC-257 melanoma -27.5%

COc1cc2nnn3c4ncccc4c(N=O)c3c2cc1OC
active: HOP-92 NSCLC -12% | NCI-H522 lung -34.3%
inactive: NCI-H23 lung 112% | NCI-H226 lung 97% | NCI-H322M lung 78.6% | HOP-62 NSCLC 106% | NCI-H460 lung 84.9% | A549/ATCC NSCLC 95.2% | 786-0 renal 48.2% | COLO 205 colon 102% | DU-145 prostate 102% | MALME-3M melanoma 91.2% | MDA-MB-231 breast 78.6% | SF-268 CNS 30.3% | SF-295 CNS 111% | SF-539 CNS 98.6% | UACC-257 melanoma 76.1% | M14 melanoma 104%

Cc1ccc(C2CC(c3cccc(Nc4ccncc4)c3)=NN2c2cc(Cl)cc(Cl)c2)cc1 (stereo not given)
inactive: NCI-H23 lung 61.1% | NCI-H226 lung 86.3% | NCI-H322M lung 73.7% | HOP-62 NSCLC 40.5% | HOP-92 NSCLC 57.7% | NCI-H522 lung 21% | 786-0 renal 51% | DU-145 prostate 30.8% | MDA-MB-231 breast 40.9% | SF-268 CNS 82.8% | SF-539 CNS 78.1% | UACC-257 melanoma 76.2%
active: NCI-H460 lung -73.4% | A549/ATCC NSCLC 4.87% | COLO 205 colon -43.1% | K-562 leukemia 1.45% | MALME-3M melanoma 1.81% | SF-295 CNS -6.71% | M14 melanoma 2.02%

Cc1cc(C)c(C=O)c(C)c1
inactive: NCI-H23 lung 101% | NCI-H226 lung 95.2% | NCI-H322M lung 106% | HOP-62 NSCLC 72.4% | NCI-H460 lung 106% | HOP-92 NSCLC 86.4% | NCI-H522 lung 82.7% | A549/ATCC NSCLC 72.1% | 786-0 renal 96.2% | COLO 205 colon 107% | DU-145 prostate 117% | K-562 leukemia 100% | MALME-3M melanoma 114% | MDA-MB-231 breast 112% | SF-268 CNS 104% | SF-295 CNS 101% | SF-539 CNS 106% | UACC-257 melanoma 74.5% | M14 melanoma 84.3%

Clc1nc(Nc2ccccc2)nc(Nc2ccccc2)n1
inactive: NCI-H23 lung 103% | NCI-H226 lung 91.2% | NCI-H322M lung 96.3% | HOP-62 NSCLC 81.5% | NCI-H460 lung 109% | HOP-92 NSCLC 77.9% | NCI-H522 lung 83.8% | A549/ATCC NSCLC 104% | 786-0 renal 84.4% | COLO 205 colon 108% | DU-145 prostate 101% | MALME-3M melanoma 111% | MDA-MB-231 breast 88.8% | RXF 393 renal 117% | SF-268 CNS 103% | SF-295 CNS 100% | SF-539 CNS 100% | UACC-257 melanoma 130% | M14 melanoma 118%

O=C(O)c1cn(C2CC2)c2cc(N3CCN(C(=O)C[n+]4cccc5ccccc54)CC3)c(F)cc2c1=O
inactive: NCI-H23 lung 84.4% | NCI-H226 lung 101% | NCI-H322M lung 102% | HOP-62 NSCLC 98.9% | NCI-H460 lung 96.6% | HOP-92 NSCLC 95.5% | A549/ATCC NSCLC 98.7% | 786-0 renal 48.5% | COLO 205 colon 34.5% | DU-145 prostate 91.7% | MDA-MB-231 breast 99.8% | SF-268 CNS 68.2% | SF-295 CNS 107% | SF-539 CNS 69.1% | UACC-257 melanoma 82.3% | M14 melanoma 64.8%
active: NCI-H522 lung -90% | MALME-3M melanoma -41.7%

O=[N+]([O-])c1cccc(-c2nc(-c3ccc(Cl)cc3Cl)cn2-c2ccccc2)c1
active: HOP-62 NSCLC -75.4% | NCI-H460 lung -76.4% | A549/ATCC NSCLC -32.9% | 786-0 renal -99.5% | COLO 205 colon -36.5% | DU-145 prostate -80.1% | MDA-MB-231 breast -14.6% | SF-268 CNS 0.437% | SF-295 CNS -74.3% | UACC-257 melanoma -63.6% | M14 melanoma -71.6%
inactive: NCI-H23 lung 20.8% | NCI-H226 lung 18% | NCI-H322M lung 157% | HOP-92 NSCLC 12.6% | NCI-H522 lung 12.8% | K-562 leukemia 43.5% | MALME-3M melanoma 128% | SF-539 CNS 23.6%

Cc1ccc(C2CC(c3cccc(Nc4ccncc4)c3)=NN2c2ccccc2)cc1 (stereo not given)
inactive: NCI-H226 lung 28.9% | 786-0 renal 22.1%
active: NCI-H23 lung -69.3% | NCI-H322M lung -87.4% | HOP-62 NSCLC -67% | NCI-H460 lung -77.8% | HOP-92 NSCLC -90.7% | NCI-H522 lung -65.1% | A549/ATCC NSCLC -60.2% | COLO 205 colon -69% | DU-145 prostate -72.2% | K-562 leukemia -15.6% | MALME-3M melanoma -92.8% | MDA-MB-231 breast -87.9% | SF-268 CNS -73.1% | SF-295 CNS -91.3% | SF-539 CNS -96.9% | UACC-257 melanoma -55.7% | M14 melanoma -49.8%
